Bioassay records deposited in PubChem by The Scripps Research Institute Molecular Screening Center.
GALR2 blocker: antagonists of human galanin receptor 2 (GALR2) | GALR2-expressing cells, antagonist mode | inhibition, % at 4 µM | 140,000 compounds, 0.39% hits | AID 828; in the data active means inhibition above about 27%;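 further: cells stimulated with galanin 1-16 at roughly its EC80; 0% = agonist challenge control and 100% = basal control without agonist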
S1P2 blocker: antagonists of human S1P2 receptor | O95136 | cell-based S1P2 antagonist assay, inhibition at 5 uM | inhibition, % at 5 µM | 97,000 compounds, 0.21% hits | AID 736; in the data active means inhibition above about 45%;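 further: CRE beta-lactamase reporter cells expressing human S1P2 stimulated with S1P; 0% = agonist at EC80 alone and 100% = agonist plus reference antagonist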
Target sequence (O95136 whole entry, looked up): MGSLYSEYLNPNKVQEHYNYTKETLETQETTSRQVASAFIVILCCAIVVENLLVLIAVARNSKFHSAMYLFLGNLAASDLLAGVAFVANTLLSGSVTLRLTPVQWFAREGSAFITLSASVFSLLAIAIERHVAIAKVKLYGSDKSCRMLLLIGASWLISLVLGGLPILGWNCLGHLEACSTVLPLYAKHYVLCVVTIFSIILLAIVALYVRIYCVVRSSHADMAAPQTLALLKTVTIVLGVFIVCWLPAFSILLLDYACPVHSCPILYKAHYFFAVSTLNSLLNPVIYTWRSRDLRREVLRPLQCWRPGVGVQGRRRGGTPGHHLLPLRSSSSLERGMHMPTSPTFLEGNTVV
GALR2 ag: GALR2 (human) receptor agonism; O43603; GALR2-expressing cells, agonist activation read-out; activation, % (test concentration not listed); 140,000 compounds, 0.48% hits; in the data active means activation above about 5%, passing the limit was not always enough;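 further: 0% = vehicle buffer wells and 100% = reference agonist at full effect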
S1P2 ag: S1P2 (human) receptor agonism | O95136 | S1P2-expressing cell line, agonist reporter read-out | activation, % at 4.5 µM | 97,000 compounds, 0.46% hits | AID 729; in the data active means activation above about 16%;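 further: 0% = vehicle low control and 100% = maximal reference agonist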
* hit, by the source's call; nt = not tested or not shown. The list is not random: actives were taken first. Their share in the collection is about 1.2%.

SMILES	GALR2 blocker	S1P2 blocker	GALR2 ag	S1P2 ag
CCOC(=O)c1c(NC(=O)CSc2n[nH]c(CNc3ccccc3)n2)sc(C)c1C	-2	-16	0	-2
CCOCCc1nnc(NC(=O)C(CC)c2ccccc2)s1 (centres undefined)	-5	12	-1	-6
Cc1ccc(/C=C/C(=O)Nc2sc3c(c2C#N)CCCC3)o1	1	nt	5.7*	nt
CCOC(=O)c1cc2c(=O)n3ccccc3nc2n(Cc2ccccc2)c1=N	-2	-13	-1	3
Cc1cccc(-n2nc(C(=O)c3ccco3)cc(-c3nc4ccccc4[nH]3)c2=N)c1	10	nt	0	nt
O=C(Cc1coc2ccc3ccccc3c12)N1CCCC1	1	-29	0	25*
COc1cccc(NC(=O)CN(C)C(=O)COc2ccc3ccccc3c2)c1	0	nt	-1	nt
NCCNc1ccc([N+](=O)[O-])c(NC2CC2)c1	5	nt	-2	nt
Cc1ccc(-c2nn(-c3ccccc3)cc2/C=N/NC(=O)c2ccc(Br)o2)cc1	-10	100*	-1	-8
Cc1cccc(-n2nc3c([n+]2[O-])CCc2nonc2-3)c1C	5	nt	0	nt
CCOC(=O)c1ccc(NC(=O)CN2C(=O)CCC2=O)cc1	-1	-14	-3	1
COCCNC(=O)c1c(N)n(CCCn2ccnc2)c2nc3ccccc3nc12	12	-5	0	18*
Nc1c(C(=O)NCCN2CCOCC2)c2nc3ccccc3nc2n1CCc1ccccc1	-20	-4	8.6*	29*
COc1ccc(/C=N/NC(=O)C2CCN(c3ncc(C(F)(F)F)cc3Cl)CC2)cc1	-7	11	-1	-3
Nc1c(C(=O)NCc2ccc3c(c2)OCO3)c2nc3ccccc3nc2n1CCCN1CCOCC1	-15	-38	32*	41*
Cc1ccc(S(=O)(=O)Nc2c(C)[nH]c(=O)[nH]c2=O)cc1C	6	nt	5.9*	nt
CN(Cc1ccccc1)Cc1nc2c(c(=O)n(C)c(=O)n2C)n1Cc1ccc(F)cc1	-3	0	-1	39*
Cc1ccc(C)c(OCCn2cc(/C=C(\C#N)C(=O)NCc3ccco3)c3ccccc32)c1	-5	nt	0	nt
COc1ccc(OC)c(NC(=O)CN(c2ccc(C)cc2)S(=O)(=O)c2c(C)noc2C)c1	-10	-1	6.9*	-7
Cc1nnc(N2CCN(c3ccccc3)CC2)c2nn(-c3ccccc3F)c(C)c12	2	-6	0	-2
CCn1cc(C(=O)Nc2cccc(NC(C)=O)c2)c2cc(OC)c(OC)cc2c1=O	6	0	-1	3
Cc1ccc(CNC(=O)c2oc3ccc(S(=O)(=O)N4CCOCC4)cc3c2C)cc1	6	50*	-2	-6
N#Cc1c(N)nc2c(c1-c1ccc3c(c1)OCO3)CCc1ccccc1-2	-10	nt	4.9*	nt
COc1ccc(NC(=O)Cn2nnc(C(=O)NCc3ccccc3OC)c2N)cc1Cl	7	47*	1	-7
CN1C(=O)/C(=C/c2ccc(-c3ccccc3[N+](=O)[O-])o2)SC1=Nc1ccc(Cl)c(C(=O)O)c1	-6	nt	0	nt
SMILES	GALR2 blocker	S1P2 blocker	GALR2 ag	S1P2 ag
COc1cccc(/C=N/NC(=O)c2nc(-c3ccccc3)cc(-c3ccccc3)n2)c1	-4	47*	-1	-4
CCCOc1ccc(Cn2c(=O)oc3ccc(C)cc32)cc1OC	4	9	0	29*
CCc1ccc(-c2nc(NC(=S)NC(=O)c3cccs3)sc2C)cc1	-4	-5	-2	17*
O=C(COC(=O)c1ccccc1C(=O)c1ccccc1)NCCc1ccccc1	-2	nt	7.0*	nt
Cc1ccccc1-n1nc(C(=O)c2cccs2)cc(-c2nc3ccccc3[nH]2)c1=N	12	-12	-3	24*
CCCC1=C([O-])C2N=CC=CC2=[N+](c2ccccn2)C1=O (centres undefined)	-7	nt	-1	nt
Nc1nsc2ccccc12	50*	50*	-2	-3
N#Cc1c(-c2cccs2)nc(SCC(=O)c2cccs2)[nH]c1=O	-10	-7	-1	0
COc1ccccc1-c1nnc2sc(-c3ccc(N(C)C)cc3)nn12	29*	nt	3	nt
C/C(=N/NC(=O)c1ccc2c(c1)OCO2)c1cccc(NC(=O)C(C)(C)C)c1	20	-12	-1	41*
CCSc1nnc(NC(=O)C(C)(C(F)(F)F)C(F)(F)F)s1	5	7	-2	-11
CCOC(=O)Nc1ccc2c(c1)N(C(=O)CCN1CCOCC1)c1ccccc1S2	-4	-36	3	-4
COCCn1c(N)c(C(=O)NCC2CCCO2)c2nc3ccccc3nc21 (centres undefined)	3	-19	5	6
Cc1cccc(N=c2oc3cc(O)ccc3cc2C(N)=O)c1	-28	-43	66*	30*
CCOC(=O)c1c(C)n(C)c2ccc(OCC(O)Cn3nc(C)cc3C)cc12 (centres undefined)	-7	-16	0	58*
CCOc1ccc(/C=N/N2C(=O)C(CC(=O)Nc3ccc(F)cc3F)SC2=NC)cc1OC (centres undefined)	6	nt	6.0*	nt
O=C(Nc1ccc(N2CCOCC2)cc1)c1ccc(Cl)nc1	-2	16	-1	-7
COc1ccc(C2C3=C(Nc4ncnn42)c2ccccc2CCC3)cc1 (centres undefined)	5	10	-2	-4
O=C(COC(=O)C12CC3CC(CC(C3)C1)C2)NCCc1ccccc1	0	-8	-2	-5
Cc1c(Cl)c([N+](=O)[O-])nn1CC(=O)N1CCCC1	-2	nt	-2	nt
CO/N=C/c1ccc(Sc2ccccc2N)c([N+](=O)[O-])c1	6	-27	0	17*
Cc1ccc(Nc2nc(-c3c(C)nc4ncccn34)cs2)cc1	19	11	-2	-9
O=C(Nc1ccccc1)N(Cc1ccc2c(c1)OCO2)Cc1nc2ccccc2c(=O)[nH]1	-1	-9	-1	21*
COc1ccc(/C=N/n2cnnc2SCCO)cc1OC	-21	-29	0	19*
CCN(CC)c1ccc(C(=O)OCc2cc(=O)oc3cc(O)ccc23)cc1	-1	-6	1	-4
SMILES	GALR2 blocker	S1P2 blocker	GALR2 ag	S1P2 ag
Cc1ccc(-n2nc3c([n+]2[O-])CCc2c-3no[n+]2[O-])cc1	49*	nt	-3	nt
CCOc1cc(C2C(C(=O)OC(C)C)=C(C)N=C3SCCC(=O)N32)ccc1OC(C)=O (centres undefined)	-9	-9	-1	1
COc1ccccc1C(=O)Nc1nc(-c2ccc(S(=O)(=O)N3CCOCC3)cc2)cs1	25	77*	2	-7
COc1ccc(Br)cc1CN1CCCC(C(=O)N2CCCCC2)C1 (centres undefined)	-7	-3	-2	-2
COc1ccc(OC)c(NC(=O)Cc2nn(C)c(=O)c3ccccc23)c1	9	-18	-2	0
CCOC(=O)c1cc2c(=O)n3ccccc3nc2n(C(C)C)c1=NC(=O)c1ccncc1	-9	-8	7	18*
Cc1cc(C)c2sc(NNC(=O)c3ccc(S(=O)(=O)N4CCc5ccccc5C4)cc3)nc2c1	-1	nt	7.7*	nt
